Bioassay records: PubChem, The Scripps Research Institute Molecular Screening Center
Rows were chosen to be rich in hits. Some 3.5% of all compounds tested hit in one or more screens of this group.
MITF primary: human MITF inhibition, primary screen | AID 1259374 | O75030 | inhibition, % at 2.6 µM | AlphaScreen MITF homodimerization, bead proximity signal | 650,000 tested, 0.91% active; in the data active = inhibition above about 50%
GPR151 ag: human GPR151 activation; activation, % at 11.2 µM; 650,000 tested, 1% active; PathHunter beta-arrestin GPR151 cells, luminescence; AID 1508602; Q8TDV0; in the data active = activation above about 4.9%
TEAD-YAP inh: TEAD-YAP interaction inhibition. HEK-TIYL cells, TEAD-Gal4/YAP UAS-luciferase luminescence. 640,000 tested, 1.4% active. inhibition, % at 9.12 µM; in the data active = inhibition above about 32%
FBW7 activator: human FBW7 E3 ligase activation, primary screen; Q969H0; AlphaScreen FBW7–phospho-cyclin E peptide binding, activator screen; normalized activity (activation), % at 26.1 µM; 650,000 tested, 0.13% active; AID 1259310; in the data active = normalized activity above about 1.9%;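 note: purified mutant Fbw7 with reduced substrate affinity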
Target sequence (Q969H0 whole entry, looked up): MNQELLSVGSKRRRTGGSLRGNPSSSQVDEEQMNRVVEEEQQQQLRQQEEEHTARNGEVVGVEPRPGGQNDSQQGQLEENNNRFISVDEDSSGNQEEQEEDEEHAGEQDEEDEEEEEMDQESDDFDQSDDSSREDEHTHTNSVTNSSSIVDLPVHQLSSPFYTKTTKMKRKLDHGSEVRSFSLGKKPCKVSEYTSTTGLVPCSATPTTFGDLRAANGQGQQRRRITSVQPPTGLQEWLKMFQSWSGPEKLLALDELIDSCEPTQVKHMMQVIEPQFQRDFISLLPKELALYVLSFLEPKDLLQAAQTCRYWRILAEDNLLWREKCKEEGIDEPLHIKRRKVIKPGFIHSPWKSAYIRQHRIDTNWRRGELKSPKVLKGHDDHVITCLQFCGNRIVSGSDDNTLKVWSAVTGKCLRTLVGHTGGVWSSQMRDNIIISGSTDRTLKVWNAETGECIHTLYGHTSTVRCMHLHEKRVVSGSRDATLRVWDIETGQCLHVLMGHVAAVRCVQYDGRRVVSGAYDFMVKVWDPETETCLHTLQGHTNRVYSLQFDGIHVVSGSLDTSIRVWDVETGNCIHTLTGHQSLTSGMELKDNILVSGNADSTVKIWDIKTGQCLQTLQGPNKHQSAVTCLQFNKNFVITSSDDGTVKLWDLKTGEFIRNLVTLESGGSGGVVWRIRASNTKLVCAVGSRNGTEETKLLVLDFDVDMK
GPR151 confirm: human GPR151 activation, confirmation screen; shares compounds with GPR151 ag; GPR151 PathHunter beta-arrestin cells, luminescence, 90 min; % of EA-reagent control over plate median; activation, % at 11.2 µM; 6,700 tested, under 10 active;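 active = mean percent activation across replicates above the confirmation screen cutoff of 4.91%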
GPR119 counter: GPR119 activation, counter-screen for GPR151 activators; shares compounds with GPR151 ag; GPR119 PathHunter beta-arrestin cells, luminescence, 90 min; 0 = compound-well median, 100 = enzyme-acceptor control; activation, % at 11.2 µM; 6,700 tested, 0.3% active;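 active = mean percent activation in the counterscreen above 29.09%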;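 note: counterscreen on off-target GPR119 to flag nonselective hits from the GPR151 activator screen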
Large screens that a line does not name were inactive (follow-up assays come after a bar, where shown); ! = not confirmed by another sample.

COc1ccc2nc3sc(C(=O)Nc4cccc(C(C)=O)c4)c(N)c3cc2c1	GPR151 ag 5.3 | GPR151 confirm inactive | GPR119 counter inactive
COc1cc(Nc2ccnc(N3CCc4ccccc4C3)n2)cc(OC)c1OC	GPR151 ag 6.8 | GPR151 confirm inactive | GPR119 counter inactive
CC(=O)N1CCC2(CC1)N=C(C)C(c1ccccc1)=N2	GPR151 ag 7.1 | GPR151 confirm inactive | GPR119 counter inactive
C=CCOc1cccc(C(Nc2cc(C)ccn2)c2ccc3ccc(C)nc3c2O)c1 (configuration not stated)	none
CCOc1ccc(CC(=O)Nc2ccc(-c3cn4c(n3)SCC4)cc2)cc1	GPR151 ag 5.1 | GPR151 confirm inactive | GPR119 counter inactive
O=[N+]([O-])c1cccc(COc2ccc(F)cc2)c1	none
CCC(C)(C)n1nnnc1C(c1ccc(C)cc1)N1CCN(Cc2cccnc2)CC1 (configuration not stated)	GPR151 ag 6.4 | GPR151 confirm inactive | GPR119 counter inactive
Fc1ccc(CNc2nccn3c(-c4cccc5cccnc45)cnc23)cc1	none
Cc1cc2c(cc1S(=O)(=O)Nc1ccccn1)OCCN2C	none
COc1cc(NC(=O)CS(=O)(=O)c2ccc(C)cc2)cc(OC)c1OC	GPR151 ag 6.0 | GPR151 confirm inactive | GPR119 counter inactive
CCN(CC)c1ccc2cc(C(=O)Nc3cc(Cl)ccc3OC)c(=O)oc2c1	none
COc1cccc(CN2CCc3nnc(CCNC(=O)C4CCCO4)n3CC2)c1 (configuration not stated)	GPR151 ag 6.3 | GPR151 confirm inactive | GPR119 counter inactive
COc1cc(C=Nc2ccc(C)c(F)c2)ccc1OC(C)=O	GPR151 ag 34 | GPR151 confirm inactive | GPR119 counter inactive
CCOC(=O)c1c(NC(=O)c2ccc(C)cc2)sc(C(=O)Nc2ccccc2)c1C	none
CC(=O)c1ccc(OCc2cc(C(=O)NC(C)CCn3cccn3)no2)cc1 (configuration not stated)	GPR151 ag 6.3 | GPR151 confirm inactive | GPR119 counter inactive
CCOc1ccc(NC(=O)CC(=O)c2cccc(NC(=O)COc3ccc(C(C)(C)CC)cc3C(C)(C)CC)c2)cc1	none
COCCNC(=O)c1cccc(OC2CCN(Cc3cnc(SC)nc3)CC2)c1	GPR151 ag 7.9 | GPR151 confirm inactive | GPR119 counter inactive
c1ccc2c(c1)nc(N1CCN(C3CCCCC3)CC1)c1nncn12	none
COc1cc(OC)cc(C(=O)NCc2ccc(S(N)(=O)=O)cc2)c1	none
OCCNc1nc(Nc2cnccn2)nc2c1ncn2-c1ccsc1	none
CCN1C(=O)/C(=C/c2ccc(OCc3ccc(C(=O)O)cc3)cc2)NC1=S	GPR151 ag 7.8 | GPR151 confirm inactive | GPR119 counter inactive
Cc1ccc(-n2nc3c(c2NC(=O)c2cccc(F)c2)CS(=O)C3)c(C)c1 (configuration not stated)	GPR151 ag 5.9 | GPR151 confirm inactive | GPR119 counter inactive
CCN(c1ccccc1)S(=O)(=O)c1ccc(=O)[nH]c1	GPR151 ag 6.3 | GPR151 confirm inactive | GPR119 counter inactive
Cc1ccc2c(c1)cc(CN(Cc1ccco1)S(=O)(=O)c1ccccc1)c1nnnn12	GPR151 ag 6.7 | GPR151 confirm inactive | GPR119 counter inactive
O=C(c1nn2c(C(F)(F)F)cc(-c3ccccc3)nc2c1Cl)N1CCN(C(c2ccccc2)c2ccccc2)CC1	none
OCc1ccccc1-c1cnn2c(N3CCC[C@H]3CO)ccnc12	none
c1ccc(N2CCN(Cc3ccccn3)CC2)cc1	none
S=C(Nc1ccc2c(c1)OCO2)N1CCN(c2ncccn2)CC1	GPR151 ag 6.6 | GPR151 confirm inactive | GPR119 counter inactive
CC(=O)Oc1ccc(N2C(=O)C3ON(c4ccccc4)C(c4ccc(F)cc4)C3C2=O)cc1 (configuration not stated)	none
COc1ccc(-c2nc3c(c4c2C[C@H](c2ccccc2)OC4)CN(C(=O)N[C@@H](C)C(=O)OC(C)C)CC3)c(C)c1	GPR151 ag 6.2 (no result: TEAD-YAP inh) | GPR151 confirm inactive | GPR119 counter inactive
COc1ccc(OC)c(C2=NOC(C(=O)NCc3cccnc3)C2)c1 (configuration not stated)	GPR151 ag 6.3 | GPR151 confirm inactive | GPR119 counter inactive
COc1ccc(C(=O)Nc2cccc(C(=O)Nc3nccs3)c2)cc1	none
C=C(C)CNC(=O)c1cc(COc2ccc(F)cc2F)on1	none
Cc1ccc(CNC(=O)CSc2nc(NC3CCCCC3)c3ccccc3n2)cc1	none
Cc1ccc(C2=N/C(=C/c3ccc([N+](=O)[O-])cc3)C(=O)O2)cc1	GPR151 ag 7.9 | GPR151 confirm inactive | GPR119 counter inactive
O=C(Oc1ccc(Cl)cc1)C1c2ccccc2Oc2ccccc21	none
COc1ccc(NS(=O)(=O)c2ccc(-c3ccc(S(=O)(=O)Nc4ccc(OC)cc4OC)cc3)cc2)c(OC)c1	none
Cn1ccc2cc(-c3cc(C(=O)NC4CC4)ccn3)ccc21	GPR151 ag 22 | GPR151 confirm inactive | GPR119 counter inactive
Cc1ccc(S(=O)(=O)NC(C)C(=O)Nc2cccc(C(F)(F)F)c2)cc1 (configuration not stated)	GPR151 ag 6.0 | GPR151 confirm inactive | GPR119 counter inactive
COc1ccc(OC)c(NC(=O)CSc2nc3n[nH]c(C)c3c(=N)n2-c2cc(Cl)ccc2C)c1	GPR151 ag 12 | GPR151 confirm inactive | GPR119 counter inactive
C[C@H](O)[C@H]1NC(=O)[C@@H]2C[C@H](NCc3cccc(Cl)c3)CN2C1=O	none
CCN1C(=O)/C(=C/c2ccc(C(=O)OC)cc2)NC1=S	none
O=C(NCc1n[nH]c(=S)n1-c1ccccc1Cl)c1ccccc1F	GPR151 ag 6.7 | GPR151 confirm inactive | GPR119 counter inactive
CCCCOc1ccc(/C=C2\N=C(c3cccc(Cl)c3)OC2=O)cc1	none
CCOC(=O)c1c(NC(=S)Nc2cccnc2)sc(C)c1C	GPR151 ag 5.3 | GPR151 confirm inactive | GPR119 counter inactive
CCOc1ccccc1C1C2=C(CC(c3ccc(OC)cc3)CC2=O)Nc2ccccc2N1C(=O)C(F)(F)F (configuration not stated)	none
COc1cc(C)c(C)cc1S(=O)(=O)NC1CCCCC1C (configuration not stated)	GPR151 ag 8.8 | GPR151 confirm inactive | GPR119 counter inactive
O=C(CCc1cccs1)NCC1CCC2(CCN(C(=O)c3ccc(F)cc3)CC2)O1 (configuration not stated)	none
COc1ccccc1CNC(=O)c1cnn2c(C)c(Cc3ccc(F)cc3)c(C)nc12	none
COc1ccccc1C1(C(=O)NCc2ccc(F)cc2)CCOCC1	none
COc1ccc(C(=O)Oc2ccc(/C=C/c3ccncc3)cc2)cc1OC	GPR151 ag 5.2, TEAD-YAP inh 57 | GPR151 confirm inactive | GPR119 counter inactive
Cc1ccc2nc(N(CCCn3ccnc3)C(=O)c3ccc(F)cc3)sc2c1	none
Cc1cccc(NC(=O)CSc2nc3n[nH]c(C)c3c(=N)n2-c2ccc(Br)cc2)c1	GPR151 ag 5.8 | GPR151 confirm inactive | GPR119 counter inactive
COc1ccc(C=O)cc1Cn1cnc([N+](=O)[O-])n1	GPR151 ag 5.5 | GPR151 confirm inactive | GPR119 counter inactive
O=[N+]([O-])c1cc([N+](=O)[O-])c2nonc2c1Nc1cccc(C(F)(F)F)c1	GPR151 ag 7.1 | GPR151 confirm inactive | GPR119 counter inactive
